Compound activity (PubChem BioAssay)
Only some compounds are listed: those with a hit (about 4.7% of all), similar ones and a draw of the others.
tim10-1 inh – growth inhibitors of tim10-1 mutant yeast | S. cerevisiae tim10-1 ts strain growth, BacTiter-Glo, 24 h | inhibition, % at 20 µM | 2.2% of 330,000 active;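 active = inhibition of at least 40%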;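 note: mutant grown at 25 °C; 0% = DMSO wells with yeast and 100% = wells holding no yeast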
EBI2 antag – antagonists of human EBI2 receptor; P32249; EBI2 beta-arrestin recruitment, luminescence, 7a,25-OHC stimulated; inhibition, % at 5 µM; 0.81% of 360,000 active; AID 651636; in the data active = inhibition above about 38%;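 note: enzyme fragment complementation signal reports receptor beta-arrestin coupling in cells; 0% = agonist plus DMSO wells and 100% = wells without agonist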
Target sequence (P32249 whole entry, looked up, the tested form may be a part): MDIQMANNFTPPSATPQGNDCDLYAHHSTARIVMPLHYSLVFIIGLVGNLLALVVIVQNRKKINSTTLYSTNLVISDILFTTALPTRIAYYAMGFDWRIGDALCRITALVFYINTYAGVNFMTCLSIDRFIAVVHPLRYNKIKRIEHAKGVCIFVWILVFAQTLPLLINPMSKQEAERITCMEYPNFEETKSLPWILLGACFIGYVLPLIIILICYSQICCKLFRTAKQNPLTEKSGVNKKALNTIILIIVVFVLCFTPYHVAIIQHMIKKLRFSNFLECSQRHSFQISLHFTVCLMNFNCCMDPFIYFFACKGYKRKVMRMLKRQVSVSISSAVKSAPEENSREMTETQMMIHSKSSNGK
SKKanGAS inh – blocks kanamycin growth of S. pyogenes SKKanGAS strain; BacTiter-Glo, 6 h; inhibition, % at 7.5 µM; 1.3% of 300,000 active; AID 1662;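 active = mean replicate score, as percent of positive control median, at least 50; inconclusive = mean below 50 but one replicate at or above 50; inactive = mean and every replicate below 50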;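 note: strain carries kanamycin resistance gene driven by streptokinase promoter and grows in 40 µg/ml kanamycin; loss of luminescence reflects streptokinase promoter inhibition or plain growth inhibition; 0% = median of DMSO wells and 100% = positive control at its reference dose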
tim23-1 inh – growth inhibitors of tim23-1 mutant yeast. S. cerevisiae tim23-1 growth, BacTiter-Glo luminescence, 24 h. inhibition, % at 20 µM. 1.3% of 330,000 active. AID 463212;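 active = growth inhibition of the mutant yeast at or above 50%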;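 note: temperature-sensitive mutant grown at 25 °C; plate controls were DMSO-treated mutant yeast for no effect and medium wells lacking yeast for full effect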
PfHsp90 yeast 2 – reduces growth (ATP signal) of yeast expressing P. falciparum Hsp90; S. cerevisiae expressing PfHsp90, BacTiter-Glo ATP, 48 h; yeast lacking PDR1 and PDR3 efflux regulators; inhibition, % at 9.4 µM; 0.32% of 310,000 active;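 active = every replicate shows inhibition above about 80%, whatever the replicate mean, limit read from the data; inconclusive = mean inhibition reaches the set limit but some replicate falls short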;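 note: 0% = DMSO neutral controls and 100% = 20 µM radicicol positive controls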
TIM10 inh – TIM10 yeast growth inhibition; S. cerevisiae TIM10 strain growth, BacTiter-Glo luminescence, 24 h; inhibition, % at 10 µM; 1.4% of 330,000 active; AID 463195;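 active = inhibition of 40% or more at the single tested concentration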;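 note: wild-type TIM10 isogenic control strain grown at permissive 25 °C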
tim10-1 confirm – tim10-1 yeast growth inhibition, confirmed; shares compounds with tim10-1 inh; AID 463213; 56% of 7,400 active; S. cerevisiae tim10-1 ts strain growth, BacTiter-Glo, 24 h; inhibition, % at 20 µM;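 active = inhibition of yeast growth at or above a set limit in either of two repeat tests at 20 µM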;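 note: tim10-1 mutant grown at permissive 25 °C to find synthetic lethal compounds; 0% = DMSO yeast wells and 100% = medium wells without yeast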
TIM10 conf – confirmation of TIM10 yeast growth inhibitors; shares compounds with TIM10 inh; S. cerevisiae tim10 strain growth, BacTiter-Glo luminescence, 24 h; inhibition, % at 10 µM; 63% of 4,600 active; AID 463215;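 active = inhibition of yeast growth at or above a set limit in either of two replicates at 10 µM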;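 note: this counterscreen used the strain with wild-type TIM10; 0% = yeast with DMSO and 100% = medium wells lacking yeast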
* hit, by the source's call; ? = inconclusive; . = no result shown.

SMILES | tim10-1 inh | EBI2 antag | SKKanGAS inh | tim23-1 inh | PfHsp90 yeast 2 | TIM10 inh | tim10-1 confirm | TIM10 conf
COc1ccc2nc(NC(=O)CN(c3ccc(C)cc3)S(=O)(=O)c3c(C)nn(C)c3C)sc2c1 | 44.7* | 23.8 | 25.7 | 40.1 | . | 41.5* | 30.9* | 44.1*
OC[C@@H]1[C@@H](c2ccc(Cl)cc2)C(c2cccc(Cl)c2)=NN1c1ccccc1 | 19.5 | 22.2 | . | 48.6 | -26.2 | 16.8 | . | .
CCOC(=O)c1ccc(NC(=O)CC2Sc3ncnn3C2=O)cc1 (centres undefined) | 61.4* | -13.3 | -1.5 | 24.5 | . | 75.2* | 58.3* | 58.3*
Cc1nccn1-c1cc(C(C)(C)C)nc2c(-c3ccccc3)cnn12 | 50.4* | -5.4 | -7.2 | 49.9 | -2.4 | 53.8* | 48.1* | 54.7*
CCCc1nc2ccccc2c(=O)n1-c1ccc(C(=O)OCC)cc1 | 19.9 | -8.2 | -0.6 | 7.3 | 27.1 | 21.0 | . | .
Cc1cccc(C)c1NC(=S)Nc1ccc(Cl)c(Cl)c1 | 47.5* | -3.7 | 19.5 | 24.7 | -8.8 | 51.6* | 38.2* | 47.6*
CC(C)Oc1ccc(F)cc1-c1cc(C(=O)Nc2ccc(C(C)(C)C)cc2)[nH]n1 | . | 21.1 | . | . | . | . | . | .
N/C(CCS(=O)(=O)c1ccc(Cl)cc1)=N\OC(=O)c1ccccc1Cl | 61.7* | 5.8 | -4.0 | 41.8 | 4.2 | 51.4* | 70.7* | 50.5*
COc1ccc2sc(N(CCCN(C)C)C(=O)c3ccc(S(=O)(=O)N4CCc5ccccc5C4)cc3)nc2c1 | 29.8 | 12.1 | 20.5 | 9.5 | 4.6 | 15.3 | . | .
CC1CCN(c2ccccc2NC(=S)NC(=O)c2cccs2)CC1 | 48.9* | 8.8 | 87.4* | 40.8 | -10.5 | 48.2* | 33.9* | 37.6*
O=C(OCN1C(=O)c2ccccc2C1=O)C1CCCCC1 | 22.6 | -1.9 | 0.5 | 10.4 | 0.8 | 2.5 | . | .
Cc1cc(C)nc(SC2=CS(=O)(=O)c3ccccc32)n1 | 15.3 | -53.6 | -0.3 | 20.9 | 38.0 | 27.9 | . | .
CCSc1nc2ccccc2n1C(=O)/C=C\c1ccc(OC)c(OC)c1 | 64.9* | 18.8 | 6.1 | 34.7 | 7.7 | 52.2* | 55.9* | -24.0
CCOc1ccc(NC(=S)NC23CC4CC(CC(C4)C2)C3)cc1 | -2.9 | 16.4 | -3.0 | -8.2 | 31.6 | -4.3 | . | .
COc1cc(/C=C2\SC(=Nc3ccccc3)NC2=O)cc(Cl)c1O | -18.1 | 2.1 | 26.6 | -9.1 | -9.5 | 3.9 | . | .
Cc1cc(C)c2sc(N(CCCN(C)C)C(=O)c3ccc(S(=O)(=O)N4CCc5ccccc5C4)cc3)nc2c1 | 2.9 | -3.0 | 9.8 | 1.3 | -16.7 | 3.4 | . | .
COc1ccc(C(C#N)=C2C=CC(=NO)C=C2)cc1 | 50.5* | -10.7 | 18.9 | 44.5 | 115.1* | 81.2* | 54.5* | 90.8*
Cc1ccc(-c2cc3c(N=O)c4ccccc4c-3n[nH]2)cc1 | 43.0* | 2.9 | 31.8 | 38.3 | -31.3 | 44.2* | 10.0 | 28.6*
O=C(Oc1ccc(F)cc1C(=O)/C=C/c1cccs1)c1cccc([N+](=O)[O-])c1 | 50.8* | -24.5 | 3.8 | 20.8 | -16.5 | 49.9* | 39.5* | 1.0
C=CCN1C(=O)C2(NNc3ccccc3O2)c2ccccc21 (centres undefined) | 1.4 | 13.7 | 43.1 | 36.4 | -8.2 | 34.0 | . | .
N#C/C(=C(/O)CCl)c1nnc2n1CCCCC2 | 1.5 | 2.3 | 10.8 | 1.9 | -25.9 | -27.9 | . | .
C=CCN1C(=O)C(CC(=O)Nc2ccc(OCCC)cc2)N(CCCN2CCN(Cc3ccccc3)CC2)C1=S (centres undefined) | 35.1 | 5.0 | 7.4 | 16.7 | -16.8 | 5.3 | . | .
CCC(=O)OCCNc1cc(Sc2nc3ccccc3s2)c2nonc2c1[N+](=O)[O-] | 93.2* | 27.0 | ? | 27.5 | 11.2 | 77.4* | 91.0* | 94.2*
Cc1noc(/C=C/c2cccnc2)c1[N+](=O)[O-] | 54.7* | -13.3 | 3.9 | 43.7 | -31.9 | 56.5* | 57.2* | 74.9*
O=Cc1cccc(OC(=O)c2ccc(Cl)cc2Cl)c1 | 42.0* | . | 3.6 | 44.4 | . | 45.1* | 28.2 | 16.8
SMILES | tim10-1 inh | EBI2 antag | SKKanGAS inh | tim23-1 inh | PfHsp90 yeast 2 | TIM10 inh | tim10-1 confirm | TIM10 conf
CC(=O)c1c(N2CCN(c3cccc(Cl)c3)CC2)nc(=S)n(-c2ccccc2)c1C | 10.2 | 4.8 | -21.7 | 7.1 | 5.1 | 10.0 | . | .
CC(=O)N(Cc1ccc(F)cc1)C1=C(NCCc2ccccc2)C(=O)c2ccccc2C1=O | 40.7* | 9.2 | 38.8 | 30.0 | -28.1 | 45.0* | 16.1 | 30.9*
COc1cccc(-c2[nH]nc3c2C(c2ccc(C)o2)C(C#N)=C(N)O3)c1 (centres undefined) | 44.9* | . | -4.1 | 41.8 | . | 52.4* | 31.6 | 19.4
CCCCCCCCn1ccc(=N)cc1 | -7.5 | -1.8 | 8.9 | 18.9 | 3.3 | 11.9 | . | .
COc1ccccc1OCC(=O)N/N=C/C=C/c1ccc([N+](=O)[O-])o1 | 67.0* | -6.4 | -18.5 | 46.4 | -0.5 | 47.7* | 83.7* | 50.8*
COc1cc2c(cc1NC(=S)NC(=O)/C=C/c1ccc(OC)c(OC)c1)oc1ccccc12 | . | -2.1 | . | . | -13.2 | . | . | .
Cc1c(NS(C)(=O)=O)cccc1-c1nc2cccnc2s1 | -0.6 | -9.4 | -4.8 | 16.5 | 1.2 | -6.7 | . | .
COc1ccccc1Nc1nc(N)nc(CSC(=S)N2CCCCC2C)n1 (centres undefined) | 42.5* | 10.5 | 2.9 | 38.3 | 2.9 | 48.5* | 26.9 | -23.0
Cc1oc(=O)c(NC(=O)c2cccc(Cl)c2)cc1C(=O)c1ccccc1 | 62.5* | 13.3 | -4.7 | 47.6 | . | 51.2* | 61.5* | 43.4*
O=C1OCC/C1=C\NCCCN/C=C1\CCOC1=O | . | -4.1 | . | . | . | . | . | .
Cn1nc(C(F)(F)F)c2cc(C(=O)Nc3ccc(F)cc3F)sc21 | -5.8 | 21.1 | -7.5 | -11.0 | 21.6 | 1.2 | . | .
CCCn1c2c(c(O)c(C(=O)Nc3nccs3)c1=O)CCCC2 | 22.9 | 2.3 | 18.5 | 31.2 | -2.0 | 19.1 | . | .
c1coc(C2=Nc3cccc4cccc(c34)N2)c1 | 47.4* | -12.8 | 0.1 | 49.1 | 13.0 | 48.7* | 25.6 | 23.5
Cc1ccccc1SC1CCN(Cc2nc(C3CC3)no2)CC1 | 36.6 | -3.0 | -2.6 | 8.1 | 30.8 | 21.9 | . | .
COc1ccc(S(=O)(=O)N2CCCCC2)cc1NC(=O)Cc1ccsc1 | -8.1 | 2.0 | . | -11.3 | 1.5 | 8.7 | . | .
CCOc1ccc2c(c1)c1nnc(SCC3CCCO3)nc1n2C (centres undefined) | 46.3* | -2.7 | 7.3 | 22.7 | . | 44.5* | 30.1* | 47.1*
Cc1[nH]nc(-c2ccc(O)cc2O)c1Oc1ccccc1 | -4.2 | 25.8 | -8.0 | 20.3 | -11.5 | -6.4 | . | .
N/C(Cc1ccc([N+](=O)[O-])cc1)=N\OC(=O)Cc1ccc(Cl)cc1 | 65.7* | -8.7 | 4.7 | 37.0 | -11.1 | 40.7* | 15.6 | 76.6*
